Only some compounds are listed: those with a hit (about 7.3% of all), similar ones and a draw of the others.
ELG1 genotoxic: induces genotoxicity in HEK293T cells with luciferase-tagged ELG1; 1.3% of 330,000 active; Potency, µM (titrated, usually from 46 µM), without a hit: at the top dose activity change, positive = activation, actives largely listed as activators; HEK293T ELG1-luciferase reporter, luminescence, 16 h; note: % of control where 0% means no effect; nearly all actives have a fitted effect of over 60% in size
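HEK293T cells expressing luciferase-tagged ELG1 were exposed to compound or DMSO vehicle for 16 hr at 37 °C and 5% CO2. Luciferase activity was then measured with ONE-Glo after 30 min at room temperature.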
FLuc modulator: inhibits or activates purified firefly luciferase, miR-21 counter-screen; purified FLuc, Km substrates, luminescence inhibition; Potency, µM (doses to about 57.5 µM), inactives show at the top dose activity change, negative = inhibition, actives largely listed as inhibitors; 6.9% of 360,000 active; AID 588342;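 note: plate controls were vehicle for no effect and reference inhibitor for full effect; nearly all actives have a fitted effect of over 55% in size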
Target sequence (P08659 whole entry, looked up): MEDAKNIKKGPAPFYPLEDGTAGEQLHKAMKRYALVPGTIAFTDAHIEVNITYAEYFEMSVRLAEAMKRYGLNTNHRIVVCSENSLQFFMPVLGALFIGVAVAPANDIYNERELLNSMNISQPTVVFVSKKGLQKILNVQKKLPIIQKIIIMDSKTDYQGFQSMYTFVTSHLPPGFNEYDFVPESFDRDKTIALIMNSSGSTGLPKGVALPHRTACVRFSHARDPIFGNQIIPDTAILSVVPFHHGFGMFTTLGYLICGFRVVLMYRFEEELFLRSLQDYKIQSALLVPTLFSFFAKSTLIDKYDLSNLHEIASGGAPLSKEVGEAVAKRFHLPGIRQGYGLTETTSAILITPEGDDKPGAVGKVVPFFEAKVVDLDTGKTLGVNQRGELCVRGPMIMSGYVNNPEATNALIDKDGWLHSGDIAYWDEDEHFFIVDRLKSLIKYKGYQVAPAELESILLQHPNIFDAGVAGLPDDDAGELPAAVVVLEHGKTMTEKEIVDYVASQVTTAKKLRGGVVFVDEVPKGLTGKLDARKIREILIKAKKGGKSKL
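Purified P. pyralis luciferase (10nM final) with 10uM D-luciferin and 10uM ATP (Km levels) in 50mM Tris acetate pH 7.5, 10mM Mg acetate, 0.01% Tween-20, 0.05% BSA; qHTS 6-point titration, ~60 µM downward; luminescence read.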
Rab9 promoter act: activators of Rab9 promoter; Potency, µM (titrated, usually from 9.22 µM), inactives show at the highest dose activation, negative = inhibition, usual class: activators; AID 485297; 2.8% of 320,000 active; Huh7 Rab9 promoter-luciferase reporter, luminescence, 24 h; note: % of control where 0% means no effect; nearly all actives have a fitted effect of over 60% in size
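Stable Rab9-luc Huh7, 1500 cells/well, 2 h settle; cmpd in DMSO, 24 h, 37 °C/5% CO2; luciferase reagent 10 min RT; luminescence.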
KinaseGlo FLuc: Kinase-Glo luciferase inhibition (counter-screen) | Kinase-Glo luciferase, ATP luminescence, 8 min | Potency, µM (highest dose often 38.3 µM), for the others: top-dose activity change, negative = inhibition, most hits filed as inhibitors | 0.28% of 200,000 active; note: % is set by controls: 0 for no effect and ±100 for the full control effect; nearly all actives have a fitted effect of over 60% in size
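Kinase-Glo luciferase light output from ATP and luciferin was measured with 10 uM ATP, within the enzyme's linear range. Buffer: 50 mM imidazole pH 7.2, 50 mM KCl, 7 mM MgCl2, 0.01% Tween 20, 0.05% BSA; luminescence read after 8 min at ambient temperature.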
SMN2 splice enh: enhancers of SMN2 splice variant expression. HEK293 SMN2-luciferase splicing reporter, luminescence, 30-36 h. Potency, µM (series often up to 46.1 µM), for the others: at the highest dose activity change, positive = activation, most hits filed as activators. 2.8% of 210,000 active; note: % of control where 0% means no effect; nearly all actives have a fitted effect of over 55% in size
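HEK293 cells carry an SMN2 […]–luciferase reporter in which exon 7 inclusion puts luciferase in frame. Cells were plated 10-12 h before compound addition, then incubated 30-36 h at 37C. ONE-Glo luminescence was read; sodium butyrate at 4.5 mM final served as control.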
NPC1 prom act: NPC1 promoter activation | Huh7 NPC1 promoter luciferase reporter, 24 h | Potency, µM (highest dose often 9.22 µM), without a hit: at the highest dose activation, most hits filed as activators | 2.4% of 320,000 active | AID 485313; note: % of control where 0% means no effect; nearly all actives have a fitted effect of over 60% in size
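In 1536-well qHTS, Huh7 cells harboring an NPC1 promoter–luciferase construct received compound for 24 h; activation was quantified by luminescence following luciferase reagent addition.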
The depositor's hits bear a star; ? = inconclusive; . = not tested or not shown; [ ] = another dose, or the depositor's remark. Calls come from the whole dose curve; as a rule, active = well fitted curve in the direction sought with a large enough effect; inconclusive = small, poorly fitted or top-dose-only effect, or another doubt; inactive = no such curve, though single readings can be large; an effect the other way counts as inactive or inconclusive. Potency is the fitted concentration of half-maximal effect.

SMILES	ELG1 genotoxic	FLuc modulator	Rab9 promoter act	KinaseGlo FLuc	SMN2 splice enh	NPC1 prom act
Cc1ccc(NC(=O)N2CCc3ccccc3C2)cc1C	?	8.49µM*	3.16µM*	.	.	2.82µM*
Cc1c(C(=O)OCC2CCCCC2)[nH]c2c1C(=O)CC(c1ccccc1Cl)C2 (configuration not stated)	.	4.2%	.	.	-8.7%	.
COc1cc(/C=C2/C(=O)N(c3ccc(Br)cc3)N=C2C)cc([N+](=O)[O-])c1O	1.4%	?	4.8%	.	.	2.0%
Cc1cccc(Nc2nc(-c3ccc(O)c(O)c3)cs2)n1	?	21.3µM*	-1.9%	.	.	-8.5%
COC(=O)/C=C1/SC(=NC(=O)c2ccc(F)cc2)NC1=O	-3.2%	-17.6%	19.0%	.	.	9.7%
O=C(c1cc2cc(Br)ccc2o1)N1CCN(c2ccccc2)CC1	?	19µM*	-0.6%	.	.	-1.4%
CCCCOc1ccc(CNC(=O)CCCN2C(=O)CSc3c2c(C)nn3-c2ccccc2)cc1	.	-23.6%	.	.	.	.
CCOC(=O)c1sc(NC(=O)C(OC(C)=O)c2ccccc2)nc1C (configuration not stated)	10.2%	0.2%	4.6%	-2.0%	35.5µM*	-3.4%
Oc1ccccc1N=Cc1c(O)ccc2ccccc12	0.4%	13.5µM*	2.2%	.	.	-3.4%
CCN(CC)C(=O)c1sc(NC(=O)c2cccc([N+](=O)[O-])c2)c(C#N)c1C	-8.9%	23.9µM*	1.8%	0.3%	-94.7%	1.3%
Cc1ccc(OCc2ccc(-c3nc(C#N)c(NCc4cccnc4)o3)o2)cc1	.	-15.6%	.	.	.	.
COc1ccc(S(=O)(=O)N2CCCC(C(=O)Nc3ccc(OC)c(OC)c3)C2)cc1 (configuration not stated)	-10.4%	-0.4%	0.2%	-0.8%	-20.9%	-5.2%
COc1ccc(C(=O)Oc2ccc(C(C)=O)cc2)c(OC)c1	9.0%	12µM*	3.3%	1.4%	7.0%	-0.6%
O=C(O)c1ccc(N/N=C/c2cccc(C(F)(F)F)c2)cc1	?	3.38µM*	0.631µM*	.	.	0.562µM*
CCN(CC)c1ccc(NC(=O)COC(=O)c2ccc3ccccc3n2)cc1	1.2%	23.9µM*	-3.7%	-8.2%	23.1%	10.7%
CCN(CC)c1ccc(C=Nc2ccccc2C)c(O)c1	5.0%	1.35µM*	?	2.9%	26.8%	?
COc1cc(NC(=O)C2CCN(S(=O)(=O)c3c(C)noc3/C=C/c3cccs3)CC2)cc(OC)c1	.	-2.3%	.	.	-4.5%	.
COc1ccc(C2=C(C)C(=O)N(Cc3ccc(C(=O)NCc4cccc(C)c4)cc3)S2(=O)=O)cc1	.	-6.0%	.	.	.	.
CC1CCN(S(=O)(=O)c2ccc3c(c2)N(CC(=O)NCc2ccccc2)C(=O)CO3)CC1	.	-4.2%	.	.	-6.8%	.
Cc1ccccc1-c1noc(C2CCCCC2)n1	12.5%	16.9µM*	8.9%	-8.2%	-5.8%	-0.5%
Cc1cc(C(=O)COC(=O)c2ccc(O)cc2)c(C)n1CC(F)(F)F	?	.	3.16µM*	.	.	2.82µM*
Cc1ccc(-n2c(C)cc(-c3csc(N)n3)c2C)cc1	2.0%	10.7µM*	-0.3%	-4.5%	-0.2%	8.6%
N#Cc1cc2cc3c(cc2nc1SCC(=O)N1CCCC1)OCCO3	2.5%	2.9%	?	.	.	?
COc1cccc2c(Cl)c(CCCl)c(C)nc12	-7.7%	21.3µM*	11.1%	1.1%	-3.1%	0.4%
O=C(OCc1csc(-c2ccccc2)n1)c1cccs1	?	0.536µM*	?	?	13.9%	?
SMILES	ELG1 genotoxic	FLuc modulator	Rab9 promoter act	KinaseGlo FLuc	SMN2 splice enh	NPC1 prom act
Cc1c(C(=O)OC(C)C)sc(N)c1C(=O)OC(C)C	11.3%	21.3µM*	26.7%	-1.4%	23.9%	19.8%
Nn1c(SCC(=O)Nc2ccc3c(c2)OCCO3)nnc(CCC(=O)O)c1=O	-1.1%	13.5µM*	-2.8%	.	.	-4.2%
CN1C(=O)C(C(=O)Nc2ccccc2F)c2ccccc21 (configuration not stated)	-1.4%	19µM*	3.4%	0.3%	8.0%	-0.1%
CCOC(=O)c1cc(NC(=O)c2ccc(C)cc2)c(=O)n2c1oc1ccc(Cl)cc12	.	2.7%	.	.	-3.2%	.
Cn1c(NNC(=O)CCC2CCCCC2)cc(=O)n(C)c1=O	-2.8%	-24.2%	-8.7%	9.0%	-5.0%	0.8%
CCOc1ccc(-c2nc(-c3cccnc3)no2)cc1OCC	8.9%	?	0.8%	-4.2%	-15.9%	6.5%
O=C(Nc1cccc(-c2ccc3nncn3n2)c1)C(F)(F)F	1.2%	2.5%	-1.5%	.	.	1.4%
COCCNS(=O)(=O)c1cc(F)ccc1OC	-2.9%	0.5%	-3.6%	1.5%	3.16µM*	1.1%
COC(=O)c1cc2c(s1)-c1ccc(OC)cc1CC2	?	9.53µM*	?	.	.	14.9%
COc1ccc(-c2cc(C(=O)N3CCN(c4ncccn4)CC3)c3ccccc3n2)cc1OC	-3.5%	13.5µM*	-0.5%	.	.	7.2%
CC(C)OCCCNc1ncnc2c1[nH]c1ccccc12	13.4%	?	-19.1%	-2.5%	-111.6%	-3.9%
CCCn1cnc2cc(NCc3ccccc3OCC)ccc21	.	-19.1%	.	.	-9.2%	.
Clc1ccc(CN2CCCN(Cc3ccc(Cl)cc3)C2c2cc3ccccc3c3ccccc23)cc1	.	.	.	-6.8%[7.66 µM]	-26.7%[9.22 µM]	.
O=S(=O)(Nc1ccc(N2CCOCC2)cc1)c1ccc(F)cc1F	-2.9%	-0.7%	2.2%	0.0%	0.3%	-4.4%
CCNC(=O)c1c(NC(=O)c2nc(S(=O)(=O)CC)ncc2Cl)sc2c1CCCC2	.	?	.	.	4.4%	.
Fc1ccc(Nc2ccnc(Nc3ccc(F)cc3)n2)cc1	?	8.49µM*	?	7.8%	.	?
CCOCCc1nn2c(=O)cc(COC(=O)C3CCCCC3)nc2s1	.	-6.4%	.	.	.	.
Cc1ccccc1Nc1nc2ccccc2s1	?	4.78µM*	2.51µM*	-7.4%	11.2µM*	3.55µM*
CCc1ccccc1NC(=O)CSc1ncccc1C(=O)O	.	-11.9%	.	.	.	.
CC(C)c1ccc(NC(=O)CCc2ccccc2)cc1	?	23.9µM*	?	.	.	25.9%
Nc1nc(Nc2ccccc2)nc(C(F)(F)F)n1	11.4%	-28.4%	20.6%	.	.	0.4%
O=C(NCC(c1cccs1)S(=O)(=O)c1ccccc1)c1ccc(C(F)(F)F)cc1 (configuration not stated)	.	1.8%	.	.	.	.
COc1cc(Nc2ncc3c(n2)CCN(Cc2ccc(OC(C)C)c(OC)c2)C3)cc(OC)c1	.	-11.1%	.	.	.	.
CC(C)(C)c1ccc(/C=C/C(=O)Nc2ccncc2)cc1	15.5%	4.78µM*	0.9%	-4.4%	-12.6%	0.0%
COc1ccccc1CCNC(=O)C(=O)c1cn(CC(=O)N2CCOCC2)c2ccccc12	9.8%	23.9µM*	18.0%	.	.	15.3%
COc1ccc(NC(=O)c2cc(-c3ccncc3)nc3ccccc23)c(OC)c1	-4.4%	.	.	.	.	.

Assay outcomes from PubChem BioAssay.
